# Measured values as given in the supplement of paper PMC10981050.
# “And” between values parts separate entries of the source, which are not always exact repeats. Equal entries are not always repeated. Structures can show the parent of a compound that is named as a salt.
# Experiments:
# Test in all cases: cell viability relative to vehicle control; higher = less cytotoxic
# Settings in all cases: 10 µM
# K562 = tested on: K562
# Summary of the method: (§1)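 CRISPR-edited SRSF2 P95 mutant and isogenic wild-type clones of four leukaemia lines were screened against Selleck bioactive, kinase and epigenetic probe libraries, with identity-inconsistent compounds removed. Compounds were acoustically dispensed into 384-well plates at a single 10 µM dose, with 2000 cells in 50 µL medium per well. After 48 h, supernatant was removed and CellTiter-Glo luminescence was read. Viability was expressed as percent of the on-plate DMSO vehicle control, analysed in Genedata Screener.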
# MARIMO = tested on: MARIMO
# Summary of the method: as §1
# MOLM14 = tested on: MOLM14
# Summary of the method: as §1
# OCI-AML2 = tested on: OCI-AML2
# Summary of the method: as §1
SMILES,cell viability (K562; SRSF2 genotype: SRSF2 P95H/wt),cell viability (K562; SRSF2 genotype: SRSF2 wt/wt) [%],cell viability (MARIMO; SRSF2 genotype: SRSF2 P95H/wt) [%],cell viability (MARIMO; SRSF2 genotype: SRSF2 wt/wt) [%],cell viability (MOLM14; SRSF2 genotype: SRSF2 P95H/wt) [%],cell viability (MOLM14; SRSF2 genotype: SRSF2 wt/wt) [%],cell viability (OCI-AML2; SRSF2 genotype: P95H/wt) [%],cell viability (OCI-AML2; SRSF2 genotype: wt/wt) [%]
Nc1ncn([C@@H]2O[C@H](CO)[C@@H](O)[C@H]2O)c(=O)n1 [Azacitidine (Vidaza)],47.4% and 45.7%,52.2,45.5,52.8,45.7,40.3,35.8,34.3
NC1CC1c1ccc(-c2cccc(O)c2)cc1 (configuration not stated),96.2% and 104%,97.1,88.3,106,99.4,99.1,87,92
O=C(O)c1ccco1 [2-Furoic acid],95.7% and 95.1%,103,95.9,108,98.5,101,97.5,102
c1ccc2c(c1)CCCC2C1=NCCN1 (configuration not stated) [Tetrahydrozoline HCl],101% and 92.1%,92.9,92.1,97.2,79.5,90.7,87.8,93.8
CCN(CC)Cc1cc(Nc2ccnc3cc(Cl)ccc23)ccc1O [Amodiaquine hydrochloride],80.3% and 76.8%,74,61,67.4,40.2,31.1,39,33.4
COc1cc(Nc2ncc(F)c(Nc3ccc4c(n3)N(COP(=O)(O)O)C(=O)C(C)(C)O4)n2)cc(OC)c1OC [R788 (Fostamatinib)],65.8% and 65.1%,59.4,63.8,57,3.63,6.37,11.3,21.2
CC(C)c1c2cc(-c3ccnc(NC4CCC(NC5CCOCC5)CC4)n3)ccc2nn1C (configuration not stated),10% and 24.4%,8.4,13.4,6.58,0.76,0.31,2.85,13.2
CS(=O)(=O)c1cccc(CNc2nc(Nc3ccc4c(c3)CCC(=O)N4)ncc2C(F)(F)F)c1,77% and 90.4%,98.3,49.7,48.8,8.16,5.1,9.56,16.9
CCCCCCCC/C=C\CCCCCCCC(=O)OCC [Ethyl Oleate],101% and 94.1%,97.8,86.5,100,92.3,95,88.7,93.7
O=Cc1ccc(CO)o1 [5-Hydroxymethylfurfural],91.8% and 86.8%,84,85,95.1,86.9,91.3,85.6,92.7
C=C(C)[C@@H]1CC[C@]2(C(=O)O)CC[C@]3(C)[C@H](CC[C@@H]4[C@@]5(C)CC[C@H](O)C(C)(C)[C@@H]5CC[C@]43C)[C@@H]12 [Betulinic acid],72% and 77.2%,80.1,82.3,51.4,86.7,89.3,61.9,65
C=CCc1cccc(/C=N/NC(=O)CN2CCN(Cc3ccccc3)CC2)c1O,70.5% and 67%,65.4,25.7,31.6,12.3,8.85,19.2,19.7
CO/N=C1\C[C@]2(C[C@@H]3C[C@@H](C/C=C(\C)C[C@@H](C)/C=C/C=C4\CO[C@@H]5[C@H](O)C(C)=C[C@@H](C(=O)O3)[C@]45O)O2)O[C@H](/C(C)=C/C(C)C)[C@H]1C [Moxidectin],59.6% and 63.5%,66.4,54.6,67.3,46.9,53.3,40.1,25.3
CCC(=O)O[C@]1(C(=O)CCl)[C@@H](C)C[C@H]2[C@@H]3CCC4=CC(=O)C=C[C@]4(C)[C@@]3(F)[C@@H](O)C[C@@]21C [Clobetasol propionate],88.3% and 95.4%,88.2,85.1,96.7,81.2,80.8,90.5,101
COc1cc(C(=O)NC2CCN(C)CC2)ccc1Nc1ncc2c(n1)N(C1CCCC1)CC(F)(F)C(=O)N2C,24.5% and 48.3%,44.6,31.6,26.3,15,5.38,4.16,9.85
[Na+].[Na+].[Na+].[Na+].[Na+].[Na+].[O]=[W](=[O])([O-])[O-].[O]=[W](=[O])([O-])[O-].[O]=[W](=[O])([O-])[O-].[O]=[W](=[O])=[O].[O]=[W](=[O])=[O].[O]=[W](=[O])=[O].[O]=[W](=[O])=[O].[O]=[W](=[O])=[O].[O]=[W](=[O])=[O].[O]=[W](=[O])=[O].[O]=[W](=[O])=[O].[O]=[W](=[O])=[O] [SodiuM Metatungstate],103% and 109%,106,121,106,103,109,88.9,93.5
c1cn2cc(-c3ccc4cn[nH]c4c3)nc(Nc3ccc(N4CCOCC4)cc3)c2n1 [Entospletinib (GS-9973)],89.8% and 84.7%,95.7,89.5,89.9,79,95.6,92.5,85.6
CC1(C)CC[C@]2(NC(=O)C(C)(F)F)CC[C@]3(C)[C@H](C(=O)C=C4[C@@]5(C)C=C(C#N)C(=O)C(C)(C)[C@@H]5CC[C@]43C)[C@@H]2C1 [Omaveloxolone (RTA-408)],9.19% and 4.65%,5.62,1.12,0.48,0.3,0.25,0.23,0.32
N=C(N)Nc1ccc(C(=O)Oc2ccc3cc(C(=N)N)ccc3c2)cc1 [Nafamostat mesylate],90.4% and 98.9%,89.4,77.2,76,94.2,89.4,83.2,85.1
CC(=O)Nc1ccc(C(=O)Nc2ccccc2N)cc1 [CI994 (Tacedinaline)],59.2% and 64.7%,66,37.9,41.3,31.6,25.8,24.3,30

SMILES,cell viability (K562; SRSF2 genotype: SRSF2 P95H/wt),cell viability (K562; SRSF2 genotype: SRSF2 wt/wt) [%],cell viability (MARIMO; SRSF2 genotype: SRSF2 P95H/wt) [%],cell viability (MARIMO; SRSF2 genotype: SRSF2 wt/wt) [%],cell viability (MOLM14; SRSF2 genotype: SRSF2 P95H/wt) [%],cell viability (MOLM14; SRSF2 genotype: SRSF2 wt/wt) [%],cell viability (OCI-AML2; SRSF2 genotype: P95H/wt) [%],cell viability (OCI-AML2; SRSF2 genotype: wt/wt) [%]
COc1cc2c(cc1O)CC[n+]1cc3c(OC)c(OC)ccc3cc1-2 [Jatrorrhizine chloride],84.4% and 88.5%,90.3,92.6,92.9,97.6,90.5,93.5,91.4
CC(C)(CNC(=O)c1cccc(-c2noc(C(F)(F)F)n2)c1)c1coc(-c2ccccc2)n1,89.2% and 87.4%,94.5,82.1,82.6,91,96,52.5,67.2
NC(=O)Cc1c[nH]c2ccccc12 [Indole-3-acetamide],97.9% and 97.4%,107,98,100,92.9,103,107,115
OCC(O)C(O)CO (configuration not stated) [Erythritol],100% and 105%,99.9,98.4,106,101,101,98.2,110
Fc1ccc(-c2c3cccc(C(F)(F)F)c3nn2Cc2ccc(F)cc2Cl)cc1,95.4% and 91.2%,90.1,97.2,114,94.2,98,114,120
CCCc1nc(C(C)(C)O)c(C(=O)OCc2oc(=O)oc2C)n1Cc1ccc(-c2ccccc2-c2nnn[nH]2)cc1 [Olmesartan medoxomil (Benicar)],105% and 103%,106,109,111,97.2,104,104,106
CC(C)CCCC(C)CCCC(C)CCCCC(C)CCCC(C)CCCC(C)C (configuration not stated) [Squalane],109% and 97%,108,105,106,103,108,103,100
CCN(CC)CC#CCOC(=O)C(O)(c1ccccc1)C1CCCCC1 (configuration not stated) [Oxybutynin (Ditropan)],97.7% and 102%,104,82.9,95.9,83.5,100,91.8,87
CC(C)(C)c1nc(-c2cccc(NS(=O)(=O)c3c(F)cccc3F)c2F)c(-c2ccnc(N)n2)s1,90.3% and 101%,84.3,78.5,75.8,73.6,68.2,93.2,83.9
CCCCCOc1ccc(-c2ccc(-c3ccc(C(=O)N[C@H]4C[C@@H](O)[C@@H](O)NC(=O)[C@@H]5[C@@H](O)[C@@H](C)CN5C(=O)[C@H]([C@@H](C)O)NC(=O)[C@H]([C@H](O)[C@@H](O)c5ccc(O)cc5)NC(=O)[C@@H]5C[C@@H](O)CN5C(=O)[C@H]([C@@H](C)O)NC4=O)cc3)cc2)cc1,77.8% and 78.3%,80.5,95.7,94.3,82.7,84.5,77.5,82.8
CCN(CC)CC#CCOC(=O)C(O)(c1ccccc1)C1CCCCC1 (configuration not stated) [Oxybutynin chloride],94.9% and 97.5%,88.6,79.8,96,83,101,80.8,91.8
O=c1ccc2cc(O)ccc2o1 [6-Hydroxycoumarin],99.5% and 104%,102,99,90.9,104,101,97.9,99
Cn1c(=O)c(Oc2ccc(F)cc2F)cc2cnc(NC(CCO)CCO)nc21,91.7% and 92.6%,90.4,98.9,97.2,92.2,99.8,96.2,92.2
Cc1nc(Nc2ncc(C(=O)Nc3c(C)cccc3Cl)s2)cc(N2CCN(CCO)CC2)n1 [Dasatinib Monohydrate],23.6% and 40.6%,28.3,67.5,70.5,38.8,39,33.3,43.3
C[C@]12CC[C@@H]3c4ccc(O)cc4CC[C@H]3[C@@H]1C[C@@H](O)[C@@H]2O [Estriol],104% and 92.3%,87.9,86.4,99.5,101,99.9,91,101
CCc1ccc(Cc2ccc3c(c2)[C@]2(OC3)O[C@H](CO)[C@@H](O)[C@H](O)[C@H]2O)cc1 [Tofogliflozin(CSG 452)],81.3% and 83.7%,81.2,77.3,88.5,80.2,82.5,93.8,85.6
C=C1C[C@@]23CC[C@H]4[C@@](C)(CCC[C@@]4(C)C(=O)O[C@@H]4O[C@H](CO)[C@@H](O)[C@H](O)[C@H]4O)[C@@H]2CC[C@]1(O[C@@H]1O[C@H](CO)[C@@H](O)[C@H](O)[C@H]1O)C3 [Rubusoside],100% and 97.7%,101,110,104,104,103,104,114
CC(=O)Oc1ccccc1C(=O)O [Aspirin (Acetylsalicylic acid)],102% and 101%,94,96.4,95.9,95.7,102,100,96.7
CC(C)Cc1ccc([C@@H](C)C(=O)NS(C)(=O)=O)cc1 [Reparixin (Repertaxin)],102% and 97.5%,98.4,97.6,99.2,95.7,98.4,93.3,105
